# Measured values published in paper PMC5700166.
# Changes are numbered by the printed parent chain.
# Tests used:
# Assay in all cases: protein-binding microarray (PBM); PBM: ~300 nM protein, 6 mM HEPES pH 7.8, 80 mM KCl, 0.5 mM EDTA, 0.5 mM EGTA, 6% glycerol, 35 ng/ul poly-dIdC, 1% milk, 1 h, room temperature; Ap Aiptasia and Nv Nematostella (sea anemones) / Co Capsaspora / Aq Amphimedon (sponge) / Dm Drosophila / Hu human; RHD is the Rel homology domain; high values mean tight binding
# Details in all cases: dsDNA, one strand shown
# [1] = molecular target: T1, GST-Ap-NF-kB RHD (Exaiptasia pallida (Aiptasia), UniProt A0A913YAJ5 2-422)
# T1 sequence: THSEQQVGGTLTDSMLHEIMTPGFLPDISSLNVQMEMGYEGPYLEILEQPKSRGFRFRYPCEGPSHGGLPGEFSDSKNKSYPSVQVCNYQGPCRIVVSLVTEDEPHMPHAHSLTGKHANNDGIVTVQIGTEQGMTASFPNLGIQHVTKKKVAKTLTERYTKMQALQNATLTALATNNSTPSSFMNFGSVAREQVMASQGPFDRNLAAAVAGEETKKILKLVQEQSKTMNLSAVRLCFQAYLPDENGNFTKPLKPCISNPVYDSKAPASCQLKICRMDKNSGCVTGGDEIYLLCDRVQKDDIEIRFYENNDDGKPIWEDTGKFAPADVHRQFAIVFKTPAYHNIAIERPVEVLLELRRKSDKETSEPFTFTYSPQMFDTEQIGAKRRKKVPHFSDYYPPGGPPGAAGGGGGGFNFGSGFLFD
# [2] = molecular target: T2, GST-Nv-NF-kB (Cys allele) (Nematostella vectensis, UniProt E5G601 2-411)
# T2 sequence: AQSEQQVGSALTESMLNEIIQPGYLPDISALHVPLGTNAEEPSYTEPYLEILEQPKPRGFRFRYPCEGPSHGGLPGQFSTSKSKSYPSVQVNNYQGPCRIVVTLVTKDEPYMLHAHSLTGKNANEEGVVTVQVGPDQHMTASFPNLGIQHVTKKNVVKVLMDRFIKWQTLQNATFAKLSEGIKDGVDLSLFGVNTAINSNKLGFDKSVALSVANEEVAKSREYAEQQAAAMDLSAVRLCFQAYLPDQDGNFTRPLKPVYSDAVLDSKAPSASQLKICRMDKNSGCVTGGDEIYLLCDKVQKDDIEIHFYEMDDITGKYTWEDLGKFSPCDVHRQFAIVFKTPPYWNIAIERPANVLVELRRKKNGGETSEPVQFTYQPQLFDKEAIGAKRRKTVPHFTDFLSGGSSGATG
# [3] = molecular target: T3, GST-Nv-NF-kB (Ser allele) (Nematostella vectensis, UniProt A7UNT2 2-411)
# T3 sequence: T2 sequence with Q21R, C66S, S207N, E215Q, V217A, E225K, A268E, D399E
# [4] = molecular target: T4, GST-Co-NF-kB (Capsaspora owczarzaki, UniProt F1ARL5 200-546)
# T4 sequence: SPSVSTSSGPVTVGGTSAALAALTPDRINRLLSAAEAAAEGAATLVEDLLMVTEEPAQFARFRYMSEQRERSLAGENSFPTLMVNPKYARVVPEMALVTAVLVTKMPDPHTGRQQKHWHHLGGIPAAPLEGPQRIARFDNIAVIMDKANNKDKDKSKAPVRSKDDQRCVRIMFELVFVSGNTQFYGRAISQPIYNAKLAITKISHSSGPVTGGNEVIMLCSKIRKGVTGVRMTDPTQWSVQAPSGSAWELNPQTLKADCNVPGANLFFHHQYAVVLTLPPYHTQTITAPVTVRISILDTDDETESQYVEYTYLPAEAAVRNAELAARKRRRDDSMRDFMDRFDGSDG
# [5] = molecular target: T5, GST-Dm-Relish (Drosophila melanogaster, UniProt Q94527 99-473)
# T5 sequence: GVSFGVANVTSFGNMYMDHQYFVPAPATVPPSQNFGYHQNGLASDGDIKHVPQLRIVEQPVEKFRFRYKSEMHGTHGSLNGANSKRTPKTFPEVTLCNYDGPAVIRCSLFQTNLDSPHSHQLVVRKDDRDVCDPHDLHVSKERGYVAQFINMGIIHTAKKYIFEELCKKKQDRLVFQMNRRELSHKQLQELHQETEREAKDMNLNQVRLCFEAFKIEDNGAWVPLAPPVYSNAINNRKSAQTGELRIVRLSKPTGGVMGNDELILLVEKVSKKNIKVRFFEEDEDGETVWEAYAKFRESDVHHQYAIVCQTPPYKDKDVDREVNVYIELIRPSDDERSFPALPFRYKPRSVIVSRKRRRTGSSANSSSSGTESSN
# [6] = molecular target: T6, GST-Aq-NF-kB (Amphimedon queenslandica, UniProt A9Y5G7 2-389)
# T6 sequence: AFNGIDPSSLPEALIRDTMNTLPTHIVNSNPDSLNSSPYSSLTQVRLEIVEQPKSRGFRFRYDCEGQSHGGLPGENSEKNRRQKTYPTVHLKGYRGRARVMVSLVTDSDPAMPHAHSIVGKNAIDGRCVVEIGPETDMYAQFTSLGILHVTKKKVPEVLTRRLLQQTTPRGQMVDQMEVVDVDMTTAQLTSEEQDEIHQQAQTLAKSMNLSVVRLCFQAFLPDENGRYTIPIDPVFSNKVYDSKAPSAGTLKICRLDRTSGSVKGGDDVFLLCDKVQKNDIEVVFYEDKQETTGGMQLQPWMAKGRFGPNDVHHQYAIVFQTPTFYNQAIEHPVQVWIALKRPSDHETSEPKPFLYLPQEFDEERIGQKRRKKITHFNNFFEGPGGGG
# [7] = molecular target: GST-Hu-p50 (Homo sapiens, UniProt P19838 7-356)
# Chain of GST-Hu-p50 (P19838 7-356): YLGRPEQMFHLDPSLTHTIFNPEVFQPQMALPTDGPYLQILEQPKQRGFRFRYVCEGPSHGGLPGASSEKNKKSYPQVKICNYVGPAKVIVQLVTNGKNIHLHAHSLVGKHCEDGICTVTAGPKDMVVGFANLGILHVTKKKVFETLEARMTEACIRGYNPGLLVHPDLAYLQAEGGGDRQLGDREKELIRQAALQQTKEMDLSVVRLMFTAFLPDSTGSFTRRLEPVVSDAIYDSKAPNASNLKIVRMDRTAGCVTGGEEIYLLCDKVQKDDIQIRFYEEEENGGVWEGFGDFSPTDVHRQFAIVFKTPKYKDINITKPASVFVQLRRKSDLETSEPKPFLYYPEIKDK
Sequence,binding signal [1] [z-score],binding signal [2] [z-score],binding signal [3] [z-score],binding signal [4] [z-score],binding signal [5] [z-score],binding signal [6] [z-score],binding signal [7] [z-score]
CCGATTAACATCACAGAAATCCCTGATGTTAATCGGGTCTTGATTCGCTTGACGCTGCTG,4.33,3.88,3.79,1.43,5.77,3.9,3.37
CCGATTAACATCACGGGGAATTCTGATGTTAATCGGGTCTTGATTCGCTTGACGCTGCTG,9.62,10.1,10.3,8.83,8.15,7.98,6.54
CCGATTAACATCACGTGATTCCCTGATGTTAATCGGGTCTTGATTCGCTTGACGCTGCTG,2.22,2.38,2.58,1.63,8.61,3.33,1.11
CCGATTAACATCAGGGTAATACCTGATGTTAATCGGGTCTTGATTCGCTTGACGCTGCTG,4.26,5.72,3.69,2.23,3.92,7.45,2.82
CCGATTAACATCAGGGGAAACCATGATGTTAATCGGGTCTTGATTCGCTTGACGCTGCTG,6.6,7.42,10.1,8.24,6.18,5.84,5.64
CCGATTAACATCACCCTTTCCCCTGATGTTAATCGGGTCTTGATTCGCTTGACGCTGCTG,4.99,5.19,7.16,5.72,1.82,4.33,3.91
CCGATTAACATCAAGAAAGTCCCTGATGTTAATCGGGTCTTGATTCGCTTGACGCTGCTG,7.56,8.86,8.7,1.38,7.13,6.74,6.05
CCGATTAACATCAATATCCCCCATGATGTTAATCGGGTCTTGATTCGCTTGACGCTGCTG,6.62,4.94,5.43,6.5,3.73,4.55,5.2
CCGATTAACATCAGGGCTTCCCCTGATGTTAATCGGGTCTTGATTCGCTTGACGCTGCTG,9.17,10.8,8.58,4.03,10.4,9.48,6.74
CCGATTAACATCAAGAATTTCCCTGATGTTAATCGGGTCTTGATTCGCTTGACGCTGCTG,5.92,7.47,7.49,5.07,3.52,7.53,5.23
CCGATTAACATCAGGACTCCCCCTGATGTTAATCGGGTCTTGATTCGCTTGACGCTGCTG,8.82,7.17,6.45,4.97,8.9,9.21,6.59
CCGATTAACATCAGCTAATTCCCTGATGTTAATCGGGTCTTGATTCGCTTGACGCTGCTG,1.96,3.33,3.36,1.82,1.18,3.15,2.27
CCGATTAACATCAGATTTCCCCCTGATGTTAATCGGGTCTTGATTCGCTTGACGCTGCTG,8.72,8.96,10.8,11,6.42,7.34,7.39
CCGATTAACATCAAAATTTACCCTGATGTTAATCGGGTCTTGATTCGCTTGACGCTGCTG,3.17,5.04,6.15,4.27,4.47,5.23,4.09
CCGATTAACATCAGGGGAACGGATGATGTTAATCGGGTCTTGATTCGCTTGACGCTGCTG,4.83,5.28,6.1,4.35,1.58,3.47,3.91
CCGATTAACATCAGGGGAAAAGATGATGTTAATCGGGTCTTGATTCGCTTGACGCTGCTG,5.46,6.76,9.01,7.74,1.82,4.78,5.18
CCGATTAACATCAAAAGAGTCCCTGATGTTAATCGGGTCTTGATTCGCTTGACGCTGCTG,5.39,5.99,5.71,1.5,5.32,5.91,4.6
CCGATTAACATCAGAGGATTCCCTGATGTTAATCGGGTCTTGATTCGCTTGACGCTGCTG,3.72,4.52,4.31,2.44,7.61,4.43,2.84
CCGATTAACATCAAAGAAACCCCTGATGTTAATCGGGTCTTGATTCGCTTGACGCTGCTG,6,5.33,5.11,1.95,6.23,5.01,5.25
CCGATTAACATCAGGGTGGGAAATGATGTTAATCGGGTCTTGATTCGCTTGACGCTGCTG,2.06,3.1,2.77,3.37,1.62,2.27,2.15
CCGATTAACATCAAATTCCCACATGATGTTAATCGGGTCTTGATTCGCTTGACGCTGCTG,2,3.53,3.94,3.33,4.42,2.66,2.85
CCGATTAACATCAGGGGAAAGTATGATGTTAATCGGGTCTTGATTCGCTTGACGCTGCTG,6.56,7.79,9.37,7.64,2.88,5.82,5.75
CCGATTAACATCAGGAATTTCCCTGATGTTAATCGGGTCTTGATTCGCTTGACGCTGCTG,6.77,10.1,6.94,4.93,5.72,10.8,6.03
